From the supplement of paper PMC9844399
Counter-ions that a name gives are not always drawn.

These compounds were tested on HeLa (assay: nuclear count per well, robust Z-score vs DMSO; higher = more cells (less toxicity)). Details: 10 µM; 6 h.
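Further: Hoechst-stained nuclei counted by automated confocal imaging of four fields per well in 384-well plates, with the robust Z-score based on the per-plate DMSO median and robust SD.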

Row | Compound | nuclear count per well
1 | O=C1CN=C(c2ccccc2Cl)c2cc([N+](=O)[O-])ccc2N1 [Clonazepam] | 0.702
2 | CCCCC/C=C\CC1OC1CCCCCCCC(=O)O (stereo not drawn) [Leukotoxin A (9,10-EODE)] | -0.0952
3 | CC1(C)C(C=C(Cl)Cl)C1C(=O)OCc1cccc(Oc2ccccc2)c1 (stereo not drawn) [Permethrin] | 0.484
4 | CN1[C@@H]2CC[C@H]1C[C@@H](OC(=O)C(CO)c1ccccc1)C2 (stereo partly drawn) [Atropine Sulfate Monohydrate] | 0.868
5 | CC(C)[C@@H]1NC(=O)[C@H](C)OC(=O)[C@@H](C(C)C)NC(=O)[C@@H](C(C)C)OC(=O)[C@H](C(C)C)NC(=O)[C@H](C)OC(=O)[C@@H](C(C)C)NC(=O)[C@@H](C(C)C)OC(=O)[C@H](C(C)C)NC(=O)[C@H](C)OC(=O)[C@@H](C(C)C)NC(=O)[C@@H](C(C)C)OC1=O [Valinomycin] | -0.196
6 | NCC1(CC(=O)O)CCCCC1 [Gabapentin] | 0.315
7 | CC(C)n1cc2c3c(cccc31)C1C[C@@H](C(=O)N[C@H]3CCC[C@H]3O)CN(C)[C@@H]1C2 (stereo partly drawn) | 0.107
8 | CC(NC(C)(C)C)C(=O)c1cccc(Cl)c1 (stereo not drawn) | 0.572
9 | COC(=O)[C@@H]1C[C@H](OC(C)=O)C(=O)[C@H]2[C@@]1(C)CC[C@H]1C(=O)O[C@H](c3ccoc3)C[C@]21C [Salvinorin A] | -0.959
10 | C[C@H]1C(=O)O[C@@H]2CCN3CC=C(COC(=O)[C@](C)(O)[C@]1(C)O)[C@H]23 [Monocrotaline] | 1.08
11 | COc1cc2c(c3oc(=O)c4c(c13)CCC4=O)[C@@H]1CCO[C@@H]1O2 [Aflatoxin B2] | 1.49
12 | COC[C@H]1OC(=O)c2coc3c2[C@@]1(C)C1=C(C3=O)[C@@H]2CCC(=O)[C@@]2(C)C[C@H]1OC(C)=O [Wortmannin] | -2.5
13 | O=C1CSC(c2ccccc2Cl)c2cc(Cl)ccc2N1 (stereo not drawn) | 0.0531
14 | CCOC(=O)CN1C(=O)CC(C[C@@H](O)C2C[C@@H](C)C[C@H](C)C2=O)CC1=O (stereo partly drawn) [Cycloheximide-N-ethylethanoate] | -0.108
15 | CCCC[C@H]1C(=O)O[C@H](C)[C@H](NC(=O)c2cccc(NC=O)c2OC)C(=O)O[C@@H](C)[C@@H]1OC(=O)CC(C)C [2-methoxyantimycin A3] | -1.92
16 | COC(=O)[C@@]1(O)C[C@H]2O[C@]1(C)n1c3ccccc3c3c4c(c5c6ccccc6n2c5c31)C(=O)NC4 | -1.8
17 | C[C@H](CCC(=O)O)C[C@H](C)C[C@H](C)C(=O)/C=C(\O)[C@H](C)C[C@H](C)C/C=C/[C@@H](C)[C@@H](O)[C@@H](C)[C@@H](O)C[C@@H]1CC[C@@](C)([C@H]2CC[C@@](C)([C@@H](C)O)O2)O1 [Ionomycin, Free Acid, Streptomyces conglobatus] | -5.65
18 | NC1CCc2cc(O)c(O)cc2C1 (stereo not drawn) | 0.0305
19 | CO[C@H](C/C=C\C=C\CC/C=C/C[C@H](C)/C=C/C(=C\C(=O)O)CC(=O)O)/C(C)=C\C=C(/C)C(=O)O [Bongkrekic acid] | -1.5
20 | CC(C)N(CCC(C(N)=O)(c1ccccc1)c1ccccn1)C(C)C (stereo not drawn) [Disopyramide] | 0.233
21 | COc1cc2c(c(OC)c1OC)-c1ccc(OC)c(=O)cc1[C@@H](NC(C)=O)CC2 [Colchicine] | -2.64
22 | C=CCN1CC[C@]23c4c5ccc(O)c4O[C@H]2C(=O)CC[C@@]3(O)[C@H]1C5 | 0.771
23 | CN1CCN(C(=O)O[C@H]2c3nccnc3C(=O)N2c2ccc(Cl)cn2)CC1 [Eszopiclone] | 0.525
24 | O=C(NCCN1CCC2(CC1)C(=O)NCN2c1cccc(F)c1)c1ccc(F)c(F)c1 [ML 298 hydrochloride] | 1.21
25 | CO/C1=C\C(C)=C\[C@@H](C)[C@@H](O)[C@@H](C)C/C(C)=C/C=C/[C@H](OC)[C@@H]([C@@H](C)[C@@H](O)[C@H](C)[C@@]2(O)C[C@@H](O)[C@H](C)[C@@H](C(C)C)O2)OC1=O [Bafilomycin A1] | 0.012
26 | CCCCCCCCCCCCCC(=O)O[C@@H]1[C@@H](C)[C@@]2(O)[C@@H](C=C(CO)C[C@]3(O)C(=O)C(C)=C[C@@H]23)[C@@H]2C(C)(C)[C@]12OC(C)=O [Phorbol 12-myristate 13-acetate] | -0.439
27 | CC(C)NCC(O)c1ccc(N)c(C#N)c1 (stereo not drawn) [Cimaterol] | -0.278
28 | COC1=CC(=O)O[C@@H](CCc2ccc3c(c2)OCO3)C1 [Dihydromethylsticin] | -0.0645
